Assay outcomes (PubChem)
HPGD block: qHTS Assay for Inhibitors of HPGD (15-Hydroxyprostaglandin Dehydrogenase); 15-hydroxyprostaglandin dehydrogenase [NAD(+)] (Homo sapiens), P15428; purified HPGD, NADH fluorescence kinetic, PGE2 substrate; Potency, µM, for inactives: top-dose activity change, negative = inhibition, hits mostly inhibitors; 150,000 compounds, 4.3% hits; further: on the % scale 0 is the no-effect control and ±100 the full control effect
Target sequence (P15428 whole entry, looked up): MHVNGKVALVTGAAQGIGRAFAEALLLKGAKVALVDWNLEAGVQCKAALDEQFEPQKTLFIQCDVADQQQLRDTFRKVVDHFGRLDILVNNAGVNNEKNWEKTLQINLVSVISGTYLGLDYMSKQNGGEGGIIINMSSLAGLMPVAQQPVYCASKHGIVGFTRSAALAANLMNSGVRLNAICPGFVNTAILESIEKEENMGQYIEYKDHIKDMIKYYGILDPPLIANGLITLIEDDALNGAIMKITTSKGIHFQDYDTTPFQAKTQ
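NADH formation kinetics: reaction with 30 uM PGE2 and 1 mM NAD+ (final), 20 nM enzyme, Tris-HCl pH 8 with Tween 20, after 15 min compound preincubation at room temperature. Fluorescence change, last versus first of five reads.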
Lamin A splicing: qHTS Assay for Modulators of Lamin A Splicing | HeLa LMNA splicing GFP/RFP minigene ratio, 48 h | Potency, µM (top dose mostly 46.1 µM), without a hit: at the top dose ratio change, negative = inhibition, most hits filed as inhibitors | 200,000 compounds, 0.01% hits | AID 1487, 2009; active means well fitted inhibition curve with a large enough effect in the signal ratio, with a control signal flat, not every such curve was filed as active; inconclusive means small, poorly fitted or top-dose-only effect, or effect the other way, or a change in a side signal; the % refers to the signal ratio; further: on the % scale 0 is the no-effect control and ±100 the full control effect
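S3 HeLa cells stably expressing lamin A-EGFP splicing minigene plus DsRed2, 600 cells/well, 48 h compound exposure at 37C. Laser-scanning cytometry; analysed as GFP (500-530 nm)/RFP (575-640 nm) total intensity ratio; 0.5% DMSO vehicle.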
HTT ATP protect: qHTS Multiplex Assay to Identify Dual Action Probes in a Cell Model of Huntington: Cytoprotection (ATP). Potency, µM (titrated, usually from 56.4 µM), inactives show cytoprotection (ATP increase), actives largely listed as activators. PC12 HTT-Q103 induced, cytoprotection, ATP luminescence, 40 h. 230,000 compounds, 0.14% hits. AID 1471, 2008; active means well fitted curve in the direction sought with a large enough effect; inconclusive means small, poorly fitted or top-dose-only effect, or another doubt; inactive means no such curve, though single readings can be large; an effect the other way counts as inactive or inconclusive; further: % of control where 0% means no effect; nearly all actives have a fitted effect of over 45% in size
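Quantitative HTS on tebufenozide-induced (100 nM) PC12 cells expressing HTTQ103 exon 1–GFP; compounds tested as a concentration series; survival measured via cellular ATP.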
HttQ103 aggreg: qHTS Multiplex Assay to Identify Dual Action Probes in a Cell Model of Huntington: Aggregate Formation (GFP). PC12 HttQ103-GFP aggregates, Acumen cytometry, 40 h. Potency, µM (highest dose often 46.1 µM), inactives show at the highest dose activity change, negative = inhibition, usual class: inhibitors. 220,000 compounds, 1.1% hits. AID 1688, 2009; active means well fitted curve in the direction sought with a large enough effect; inconclusive means small, poorly fitted or top-dose-only effect, or another doubt; inactive means no such curve, though single readings can be large; an effect the other way counts as inactive or inconclusive; further: on the % scale 0 is the no-effect control and ±100 the full control effect; nearly all actives have a fitted effect of over 60% in size
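Huntingtin Q103 exon 1–GFP aggregates in induced PC12 cells (100 nM tebufenozide) were quantified by cytometry from lysates, with compounds dosed in titration.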
ALDH1A1 inh: qHTS Assay for Inhibitors of Aldehyde Dehydrogenase 1 (ALDH1A1); Potency, µM (top dose mostly 75.3 µM), inactives show at the highest dose activity, negative = inhibition, most hits filed as inhibitors; Purified ALDH1A1, NADH fluorescence, propionaldehyde substrate; 220,000 compounds, 7.3% hits; AID 1030, 2008;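 further: plate controls were no enzyme wells and a reference inhibitor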
* hit, by the source's call; ! = a repeat was not active; [ ] = dose if it differs, or a comment. A selection: hits, their analogues and other compounds. The true share with any hit is near 8.8%. Unless noted, the call rests on the fitted dose curve; in most records, active means well fitted inhibition curve with a large enough effect (not every such curve was filed as active); inconclusive means small, poorly fitted or top-dose-only effect, or another doubt; inactive means no such curve, though single readings can be large or run the other way. Potency means the concentration at half of the fitted maximal effect.

COC(=O)C1(Cc2ccccc2)C=C2C(=C(C(C)C)C(=O)C2C)CN1 (configuration not stated) was read as HPGD block inconclusive, HTT ATP protect -80% and ALDH1A1 inh inconclusive.
Screening CCc1cccc(CC)c1NC(=O)COC(=O)c1ccc2c(c1)S(=O)(=O)c1ccccc1C2=O returned HPGD block -11%, Lamin A splicing -10%, HTT ATP protect 2%[10 µM], HttQ103 aggreg 23% and ALDH1A1 inh 17%.
Screening Cc1cc(C(=O)CSc2nc3ccc(Cl)cc3[nH]2)c(C)n1C returned HPGD block inconclusive, Lamin A splicing inconclusive, HTT ATP protect 12%[10 µM], HttQ103 aggreg 15% and ALDH1A1 inh inconclusive.
For CN(C)Cc1c(O)ccc2oc(Cc3ccccc3)cc12 the results were HPGD block -15%, Lamin A splicing inconclusive, HTT ATP protect -37%[10 µM], HttQ103 aggreg 4.5µM* and ALDH1A1 inh -1%.
For CCOc1ccc(NC(=O)c2sc(-n3nc(C)c(Cc4ccc(Cl)cc4)c3C)nc2C)cc1 the results were Lamin A splicing 8%[46 µM].
CN(C)CCCCSC(=N)N was read as HPGD block 2%, Lamin A splicing inconclusive, HTT ATP protect inconclusive and ALDH1A1 inh 25µM*!.
For CCOC(=O)C1=C(C)N=c2s/c(=C\c3cccn3C)c(=O)n2C1c1cccc(OC)c1OC (configuration not stated) the results were HPGD block -15%, Lamin A splicing 4%, HTT ATP protect 4%, HttQ103 aggreg 6% and ALDH1A1 inh 6%.
`Cc1c(N=NC2=C(O)CCCC2=O)c(=O)n(-c2ccccc2)n1C` gave HTT ATP protect -8%[10 µM], HttQ103 aggreg 22% and ALDH1A1 inh 13µM*.
Screening CC(=O)Nc1sc2c(c1CN1CCN(c3ccccn3)CC1)CCCC2 returned HPGD block -16%, Lamin A splicing inconclusive, HTT ATP protect inconclusive, HttQ103 aggreg 11%[9.22 µM] and ALDH1A1 inh 22µM*.
CCOc1cc(C(=O)Nc2ccc(-c3nnc4n3CCCCC4)cc2)cc(OCC)c1OCC was read as Lamin A splicing 13%[46 µM].
CCOC(=O)c1ccc(NC(=O)C2CCCO2)cc1 (configuration not stated) was read as HPGD block 25µM*, Lamin A splicing 1%, HTT ATP protect -12%, HttQ103 aggreg 2% and ALDH1A1 inh -13%.
Screening CN(CCCNC(=O)C1CCCN(S(=O)(=O)c2cnc[nH]2)C1)c1ccccc1 (configuration not stated) returned HPGD block -10%, Lamin A splicing 3%, HTT ATP protect 8%, HttQ103 aggreg 25% and ALDH1A1 inh inconclusive.
For COC(=O)c1cccc(C#CC(NP(=O)(c2ccccc2)c2ccccc2)c2ccccc2)c1 (configuration not stated) the results were HPGD block -12%, HTT ATP protect -3%, HttQ103 aggreg -2%[9.22 µM] and ALDH1A1 inh 13µM*.
COc1cccc(C(=O)Nc2ccc(C(=O)OCc3cc(=O)n4cc(C)sc4n3)cc2)c1 was read as Lamin A splicing 5%[46 µM].
CCOc1ccccc1NC(=O)CSc1nnnn1-c1ccccc1 was read as HPGD block -18%, Lamin A splicing -1%, HTT ATP protect -4%, HttQ103 aggreg -8% and ALDH1A1 inh 16µM*.
Screening COC(=O)c1ccccc1NC(=O)C1=C(C)C(=O)OC12CCCCCC2 returned Lamin A splicing 20%[46 µM].
COc1ccc(NC(=O)CNc2cccc(C#N)c2)cc1Cl was read as HPGD block -21%, Lamin A splicing 6%, HTT ATP protect 3%, HttQ103 aggreg 5% and ALDH1A1 inh inconclusive.
For COCCCN=C1NN=C(c2cc(C)n(-c3ccccc3)c2C)CS1 the results were HPGD block -16%, Lamin A splicing inconclusive, HttQ103 aggreg 8% and ALDH1A1 inh 8.9µM*.
COCCn1c(-c2cccc([N+](=O)[O-])c2)nc2c1c(=O)[nH]c(=O)n2Cc1ccccc1 was read as HPGD block -27%, Lamin A splicing 13%, HTT ATP protect 3%[10 µM], HttQ103 aggreg 11% and ALDH1A1 inh -14%.
For CCOC(=O)C1=C(CC)Nc2ccccc2N=C1NC(=O)c1ccc(S(=O)(=O)N(C)C)cc1 the results were HPGD block -24%, Lamin A splicing -10%, HTT ATP protect -7%, HttQ103 aggreg 5% and ALDH1A1 inh inconclusive.
